According to ChEMBL document CHEMBL3988442, “University of Dundee, Small-Polar-MMV Screening Library” (2021):
Screen size: about 38,000 compounds; about 1,200 (3.2%) showed an effect of 50% or more. The median lay at about -58%. What follows is part of a selection rich in strong results, with near analogues and random picks from the rest.

These compounds were tested on Plasmodium falciparum (assay: Calibr Malaria Delayed Death Assay SOP). Conditions: concentration 4.99e-06 (unit not given; other assays of the set use mol/L).
Type: functional, organism-based
Set-up: scale not given: in the data most compounds retested in dose-response had high values

Compound	Percent Effect [%]
Cc1cc(C)c(S(=O)(=O)Nc2cccc3c2OCCO3)cc1C(=O)O	-20.88
Cn1cccc1C(=O)N1CCN(Cc2cccnc2)c2ncccc2C1.O=C(O)C(F)(F)F.O=C(O)C(F)(F)F	-59.69
N[C@H]1CN(S(=O)(=O)c2ccccc2)C[C@@H]1C1CC1	-1.115
COc1ccc(-c2c(C)nn3c(=N)c(C#N)n[nH]c23)cc1	-120.8
CS(=O)(=O)NC1CCN(C(=O)NCc2cccnc2)CC1	-62.74
CC(NC1CCCC1)c1ccccc1-n1cccn1 (configuration not stated)	80.66
CC1(C)CC(N(Cc2ccncc2)Cc2cccnc2)CC(C)(C)N1.O=C(O)CC(O)(CC(=O)O)C(=O)O	22.16
c1ccc2sc(N3CCCN(c4ncnc5c4CCNC5)CC3)nc2c1	85.14
O=C(c1ccnn1-c1ccc2ccccn12)N1CCOCC1	-129.8
Cc1ncc(CNC(=O)Cc2cccs2)c(C2CCCN2C)n1 (configuration not stated)	-27.86
COc1cc(OC)nc(N2CCCC(c3nccn3CCN(C)C)C2)n1 (configuration not stated)	-26.11
CC(=O)Nc1nc2c(s1)C1(CCCC1)Nc1ccccc1S2	-91.88
Cc1c[nH]c(CN2CCOC(c3ccc(Cl)c(Cl)c3)C2)c(C)c1=O (configuration not stated)	-31.43
CN1CCCCC1CCC(=O)NCCCn1ncc2ccccc21 (configuration not stated)	-37.16
CN(C)CCn1ccnc1C1CCCN(c2ncc(Cl)cc2F)C1 (configuration not stated)	35.69
O=C(Nc1cccnc1)N(Cc1ccccc1)C1CC1	-66.01
O=C(NCCN1CCCCC1)C(c1ccccc1)N1CCCC1 (configuration not stated)	79.97
Cc1nc[nH]c1CN1CCC(C2CCN(CCc3ccccc3)C2)CC1 (configuration not stated)	9.569
Cc1nccc(CNC(=O)N(CCCO)C2CCc3ccccc32)n1 (configuration not stated)	-86.6
CS(=O)(=O)NCc1ncn2c1CN(C(=O)C1CCCCC1)CCC2	-51.87
CN(C)C(=O)N1CCC2(CC(=O)N(c3cccc(C#N)c3)C2)C1 (configuration not stated)	-56.91
CC(=O)c1ccc(NC(=O)N[C@H](C(=O)O)C(C)C)cc1	-95.29
COCCN1CCN(CCCS(C)(=O)=O)CC1C (configuration not stated)	-45.99

Compound	Percent Effect [%]
Cc1cccc(CN2CCC(NCC3CNc4cc(C)nn4C3)CC2)c1 (configuration not stated)	85.82
Cc1cnc(CN(C)Cc2cc3c(cc2OC(F)F)OCO3)o1	-25.68
CCOc1ccc(OCC)c(NCc2cc(C)on2)c1	-105.8
CCn1ncc2c1C(COC)CN(Cc1ccc(C)o1)C2 (configuration not stated)	-90.58
CCC(CNC(=O)c1cc(OC)ccc1Br)N1CCc2ccccc2C1 (configuration not stated)	0.2059
CCOc1cccc2c1OCC(=O)N(c1ccc(N(C)C)cc1)C2	-248.2
Cc1nnsc1CN1C[C@H]2CC[C@@H]1CN(Cc1ccccn1)C2	-7.135
COc1cc(C)sc1C(=O)NCCNc1ccccc1	14.03
O=C(O)c1ccc(CNC(=O)C2CCN(C(=O)C3CCC3)CC2)s1	-58.95
CC(C)(C)c1cnc(CN(Cc2cccnc2)CC2CCCO2)o1 (configuration not stated)	21.12
CC(C)N1CCC(Cc2cc(-c3cc(F)ccc3C(=O)O)ncn2)C1 (configuration not stated)	-123.1
COc1ccc(-c2c(C(C)C)nn3c(=N)c(C#N)n[nH]c23)cc1	-149.3
O=C(NCCn1cccc1)C(c1ccccc1)N1CCCC1 (configuration not stated)	54.29
Cc1csc(CNC(=O)NCC(C)Cn2nc(C)cc2C)n1 (configuration not stated)	-114.8
CC(=O)N1CCCC2(C1)CN(C(=O)Cc1ccccc1)CCO2 (configuration not stated)	-122.2
N[C@H]1CN(S(=O)(=O)c2cccnc2)C[C@@H]1C1CC1	-65.5
COc1ccc(-c2ccccc2CCN)c(OC)c1	80.76
COc1cc2nc(NCc3cc(C)on3)nc(N)c2cc1OC	61
COc1ccc(CCN)cc1-c1ccc(O)cc1	84.96
O=C(O)C(F)(F)F.O=C(O)C(F)(F)F.O=C(O)c1c(-c2ccncc2)ncc2c1CCN(CC1CCOC1)C2 (configuration not stated)	-34.25
CC(C)Nc1nc2c(cc1C(=O)O)CCN(Cc1ccsc1)CC2.O=C(O)C(F)(F)F.O=C(O)C(F)(F)F	-107.1
Cc1cc2n(n1)CC(CNC1CCN(Cc3ccccn3)CC1)CN2 (configuration not stated)	-56.82
CN(C)CCn1c2c(ccc1=O)CCN(C(=O)c1ccoc1)CC2.O=C(O)C(F)(F)F	-90.05

Compound	Percent Effect [%]
Cc1nc(CCNC(=O)C2CC(=O)N(C(C)C)C2)cs1 (configuration not stated)	-69.29
Nc1cc(C(=O)NC2CCCN(CCCc3ccccc3)C2)ccn1 (configuration not stated)	-86.42
OC1(CNCc2ccc(F)c(C(F)(F)F)c2)CCSCC1	54.72
Cc1c(C2N3C[C@]4(C(C)C)CN2C[C@](C(C)C)(C3)C4=O)[nH]c(=O)[nH]c1=O (some centres not stated)	-140.7
CC(C)(CNC(=O)C1(c2cccc(Br)c2)CCOCC1)C(=O)O	-116.6
Cc1cc2n(n1)CC(CNC1CCN(C(=O)c3ccco3)CC1)CN2 (configuration not stated)	-80.47
c1ccc2sc(N3CCN(c4ncnc5c4CCC5)CC3)nc2c1	-56.68
O=C(NCCc1coc(-c2ccccc2)n1)NC1CC1	-110.7
COCCCN1CCCN(C(C)C(=O)Nc2cccc(I)c2)CC1 (configuration not stated)	89.66
CC(C)C(=O)NS(=O)(=O)CCc1ccccc1	-111.2
Cc1c(C(=O)N(C)C)cccc1N(C)S(C)(=O)=O	-103.2
COCCNC(=O)N1CCCCC1CNC(=O)Nc1ccccc1 (configuration not stated)	-90.53
Cc1cc(C)n(-c2cncc(NCCNS(C)(=O)=O)n2)n1	-82.28
NC(=O)CN1CCC(OCc2ccc(Cl)c(Cl)c2)CC1	33.26
NCC1Cc2cc(-c3nccc(N4CCC(O)CC4)n3)cc(F)c2O1 (configuration not stated)	83
CN1CCN(Cc2ccc(Cl)cc2)CC1C(=O)O (configuration not stated)	-101.8
Cc1nc[nH]c1CN1CCCN(c2nc3ccccc3s2)CC1	54.13
O=C(CN1C[C@H]2CC[C@@H]1CN(Cc1ccccn1)C2)Nc1ccccc1	82.97
O=C(C1CCC1)N1CC[C@@H]2CN(Cc3cccnc3)S(=O)(=O)[C@@H]2CC1	-57.62
O=C(O)C(F)(F)F.O=C(O)C(F)(F)F.c1cc(CN2CCC3(CC2)COC(COCC2CC2)C3)ccn1 (configuration not stated)	-17.94
Cc1nn(C)c(Oc2ccccc2)c1CNC1CCCCNC1=O (configuration not stated)	-0.05055
CN(C)C(=O)CN1CCCC1c1cccc(Cc2ccccc2F)n1 (configuration not stated)	67.28
Fc1cccc(C2(CNC3CCSC3)CCOCC2)c1 (configuration not stated)	-47.45

Compound	Percent Effect [%]
CC(C)c1cc(C(=O)N2C[C@H]3CC[C@@H]2CN(Cc2ccccn2)C3)no1	-200.1
CN(CC1(CO)CCC1)C(=O)c1cc(COc2ccccc2F)[nH]n1	-88.13
CCC[C@@H]1CN(C(=O)c2ccccc2-c2ccccc2)C[C@H]1N(C)C	18.3
Cc1ccccc1C(C(=O)NCCN1CCC(CO)CC1)N(C)C (configuration not stated)	-106.7
Cc1ccc(C(C(=O)NCCN2CCCCCC2)N(C)C)cc1 (configuration not stated)	58.29
O=C1CCCN1Cc1ncn2c1CN(C(=O)Cc1ccccc1)CCC2	-76.95
CC(C)n1cc(N2CC(C(=O)N3CCc4ccccc4C3)CC2=O)cn1 (configuration not stated)	-62.91
CC(C)[C@H](NC(=O)NC1CCS(=O)(=O)C1)C(=O)NCc1ccccc1 (some centres not stated)	-124.5
Fc1cccc(C2(CNC3CCOC4(CCOCC4)C3)CCOCC2)c1 (configuration not stated)	39.6
Clc1cccnc1N1CCC(C2CCN(Cc3cccnc3)CC2)C1 (configuration not stated)	-53.88
COc1ccc(-c2c(C)nn3c(=N)c(C#N)n[nH]c23)cc1OC	87.26
Cc1cc(F)ccc1N1CCCC(NC(=O)CCCn2ccnc2)C1 (configuration not stated)	-46.83
CN1CCN(S(=O)(=O)c2cccc(F)c2)c2cnccc21	11.1
CCc1ccc2nc(-c3cnn(C)c3)cc(C(=O)N3CCOCC3)c2c1	-101.2
NC(=O)C1CCN(C(=O)c2ccc(Sc3ccccn3)cc2)CC1	-20.82
COCC1CN(Cc2ccsc2)Cc2cnn(C)c21 (configuration not stated)	-44.18
CCCN(Cc1cccnc1)C1CC(C)(C)NC(C)(C)C1.O=C(O)CC(O)(CC(=O)O)C(=O)O	76.54
OC1CCN(c2ccnc(NCCc3ccccc3Cl)n2)CC1	-52.91
Cn1cc(CN2C[C@H]3CCN(C(=O)c4cscn4)C[C@H]3C2)cn1.O=C(O)C(F)(F)F	-59.18
Cc1cc(CNCC2(O)CCOCC2)ccc1F	16.95
O=C(NCc1ccccc1-n1cccn1)N1CCN2CCCCC2C1 (configuration not stated)	-71.32
CN1CCC(O)(CNCc2ccc(F)c(C(F)(F)F)c2)CC1	82.66
CNC(=O)CN1CCC(OCc2ccc(Cl)c(Cl)c2)CC1	0.3675
